# High-throughput results (PubChem)
# In the library only some 2.9% were active in any assay of this set; here they are far more common.
# PLC-beta3 inh – human PLC-beta3 inhibitors, primary screen, biochemical, fluorescence; 1-phosphatidylinositol 4,5-bisphosphate phosphodiesterase beta-3 (Homo sapiens), Q01970; Purified PLC-beta3, fluorogenic substrate; inhibition, % at 12.2 µM; actives 0.18% (n = 370,000); AID 720704, 2013; in the data active = inhibition above about 11%
# KLK7 zymogen act – proKLK7 zymogen activators, primary screen, biochemical, fluorescence intensity; AID 652039, 2013; actives 0.9% (n = 370,000); activation, % at 7 µM; Kallikrein-7 (Homo sapiens), P49862; purified proKLK7, EDANS-DABCYL substrate fluorescence; 100% is mature enzyme control, 0% vehicle;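 active = activation above the mean of all tested compounds plus 3 SD, computed per campaign excluding outliers beyond control limits, cut at about 13% in these data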
# PLC-gamma1 inh – PLC-gamma1 enzyme inhibitors, primary screen, biochemical, fluorescence, purified enzyme. actives 0.84% (n = 370,000). fluorogenic substrate. inhibition, % at 12.2 µM. 1-phosphatidylinositol 4,5-bisphosphate phosphodiesterase gamma-1 (Homo sapiens), P19174; in the data active = inhibition above about 9.5%
# ADAM10 inh – human ADAM10 inhibitors, primary screen, biochemical, QFRET, HTS; Disintegrin and metalloproteinase domain-containing protein 10 (Homo sapiens), O14672; recombinant ADAM10, EDANS/DABCYL FRET peptide cleavage, 3 h; inhibition, % at 7 µM; actives 0.62% (n = 370,000);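 active = inhibition above a per-campaign cutoff equal to the mean of compounds falling between control-based bounds plus 3 SD, cut at about 20% in these data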
# ADAM17 inh – ADAM17 inhibitors, primary screen, biochemical, QFRET; inhibition, % at 6.95 µM; recombinant ADAM17, EDANS/DABCYL FRET peptide cleavage; Disintegrin and metalloproteinase domain-containing protein 17 (Homo sapiens), P78536; actives 0.83% (n = 370,000);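 active = inhibition above the mean of compounds lying between control limits plus 3 SD, set per campaign, cut at about 8.5% in these data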
# ADAM10 confirm – human ADAM10 inhibitors, confirmation, biochemical, QFRET, triplicate. shares compounds with ADAM10 inh. ADAM10 QFRET peptide cleavage, EDANS fluorescence. inhibition, % at 6.95 µM. actives 1% (n = 2,100);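 active = inhibition above about 20% chosen separately for each screening run, limit read from the data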
# ADAM17 counter – ADAM17 inhibitors, counter-screen for ADAM10 exosite inhibitor project, biochemical, QFRET, high throughput. shares compounds with ADAM10 inh. ADAM17 QFRET peptide cleavage, EDANS fluorescence. inhibition, % at 6.95 µM. actives 0.5% (n = 2,100);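 active = mean triplicate inhibition above the solvent-only control wells' mean plus 3 SD, cut at about 12% in these data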
# ADAM10 ctr – ADAM10 inhibitors, counter-screen for ADAM17 exosite inhibitor project, biochemical, FRET, human ADAM10; shares compounds with ADAM17 inh; recombinant ADAM10, EDANS/DABCYL FRET peptide cleavage, 3 h; inhibition, % at 6.95 µM; actives 47% (n = 2,900);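 active = mean inhibition over the triplicate runs exceeds the activity threshold set in the earlier primary screen, cut at about 20% in these data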
# ADAM17 confirm – ADAM17 inhibitors, hit retest, confirmation, biochemical, QFRET peptide cleavage. shares compounds with ADAM17 inh. inhibition, % at 6.95 µM. recombinant ADAM17, EDANS/DABCYL QFRET peptide cleavage. actives 65% (n = 2,900);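 active = mean inhibition across replicates above the hit cutoff set in the primary screen, cut at about 8.5% in these data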
# Numbers stand for hits; - = inactive; . = not tested or not shown.
SMILES,PLC-beta3 inh,KLK7 zymogen act,PLC-gamma1 inh,ADAM10 inh,ADAM17 inh,ADAM10 confirm,ADAM17 counter,ADAM10 ctr,ADAM17 confirm
Cc1nc2ccc(NC(=O)c3ccc(S(=O)(=O)N(C)c4ccccc4)cc3)cc2s1,-,-,-,29,16,-,-,-,13
CCCCOC(=O)CCc1n[nH]c(=O)[nH]c1=O,-,-,-,-,-,.,.,.,.
CCCCCn1c(SCC(=O)CC(=O)OCC)nc2cc(C(=O)N3CCC(C(N)=O)CC3)ccc2c1=O,-,-,-,-,-,.,.,.,.
CC(C)Oc1ccc(CNC(=O)CC(c2ccccc2)c2cc(Cl)ccc2O)cc1 (stereo not given),-,-,-,25,16,-,-,33,16
O=C(NC1CCCCN(Cc2ccc(Cl)cc2)C1=O)c1cccs1 (stereo not given),-,-,-,-,-,.,.,.,.
Cc1ccccc1NC(=O)CSc1ccc(-c2ccc(-n3cccn3)cc2)nn1,-,-,-,-,-,.,.,.,.
COc1ccc(-c2nnc(SC(C(=O)c3c[nH]c4ccccc34)c3ccccc3)n2N)cc1OC (stereo not given),-,-,-,22,-,-,-,.,.
O=C(Nc1ccc(S(=O)(=O)N2CCCC2)cc1)c1c(F)cccc1F,-,-,-,-,-,.,.,.,.
COC(=O)c1ccc(N2CCC(c3cc(-c4ccc(OC)cc4)n[nH]3)CC2)c([N+](=O)[O-])c1,-,-,-,29,12,-,-,35,18
Cc1cccc(OCC(=O)Nc2ccc3c(c2)OCO3)c1C,-,-,-,-,-,.,.,.,.
CC(C)c1c(C(=O)N/N=C/c2cccc3ccccc23)nnn1-c1nonc1N,-,-,-,20,10,-,-,27,20
CCN(c1ccccc1)S(=O)(=O)c1cc(C(=O)OC(C)C(=O)Nc2ccc3c(c2)OCCO3)ccc1C (stereo not given),-,-,-,28,15,-,-,-,13
CCc1nc2ccc(C(=O)Nc3cc(-c4ccccc4)ccc3OC)cn2c1N(C)Cc1nccs1,-,-,-,27,11,-,-,-,15
COc1ccc(NC(=O)COc2ccc(C)cc2)c([N+](=O)[O-])c1,-,-,-,-,-,.,.,.,.
COc1cc(CN2C[C@@H](CO)O[C@@H](n3cnc4c(N(C)C)ncnc43)C2)cc(OC)c1OC,-,-,-,-,-,.,.,.,.
CCC1CCC2(CC1)NC(=O)N(CC(=O)Nc1cccc(S(=O)(=O)N(C)c3ccccc3)c1)C2=O (stereo not given),-,-,-,-,-,.,.,.,.
C=CCN1C(=O)[C@H](CC(=O)NCC23CC4CC(CC(C4)C2)C3)[C@@]2(C(=O)OCC)CCCC=C12,-,-,-,-,-,.,.,.,.
Cc1ccc(S(=O)(=O)N(C)c2ccc(C(=O)Nc3cccc(C)n3)cc2)cc1,-,-,-,20,15,-,-,-,-
OC(c1cccc(Cl)c1)c1ncc(-c2ccc(Oc3ccccc3)cc2)[nH]1 (stereo not given),-,-,-,24.7,11.2,-,-,41.8,21.0
COC(=O)C1=C(C)N(Cc2cccc(C(F)(F)F)c2)C(=NCC2CC2)NC1c1cccc(C(F)(F)F)c1 (stereo not given),-,-,-,-,-,.,.,.,.
O=C(CCn1nnc(-c2cccs2)n1)NCc1cccs1,-,-,-,-,-,.,.,.,.
Cc1oc(-c2ccccc2)cc1C(=O)Nc1cccc(/C=C\C(=O)O)c1,-,-,-,-,-,.,.,.,.
Cc1onc(-c2c(Cl)cccc2Cl)c1C(=O)Nc1ccc2c(c1)OCCO2,-,-,-,-,-,.,.,.,.
COC(=O)C1=C(C)N(C)C(=NCc2ccc(C(F)(F)F)cc2)NC1c1ccc(C(F)(F)F)cc1 (stereo not given),-,-,-,-,-,.,.,.,.
Cc1ccc(S(=O)(=O)NCC2Cc3ccccc3N2S(=O)(=O)c2ccc(C)cc2)cc1 (stereo not given),-,.,-,22,9.2,-,-,39,17
SMILES,PLC-beta3 inh,KLK7 zymogen act,PLC-gamma1 inh,ADAM10 inh,ADAM17 inh,ADAM10 confirm,ADAM17 counter,ADAM10 ctr,ADAM17 confirm
Cn1cc(C2NC(=O)c3ccccc3N2)c2ccccc21 (stereo not given),-,-,-,-,-,.,.,.,.
O=S(=O)(c1ccc(NC(=S)NCCC(c2ccccc2)c2ccccc2)cc1)N1CCOCC1,-,-,-,20.6,14.6,-,-,30.6,17.5
COC(=O)CCC(NC(=O)c1cc(-c2ccc3c(c2)OCCO3)oc1C)C(=O)OC (stereo not given),-,-,-,-,-,.,.,.,.
Cc1ccc(S(=O)(=O)Nc2ccc(-c3nnc(SCc4ccccc4Cl)o3)cc2)cc1,-,-,-,23,9.6,-,-,34,17
CCOc1ccc(S(=O)(=O)Nc2cccc(Cl)c2)cc1,-,-,-,-,-,.,.,.,.
Cc1cccc(C(=O)Nc2nc3ncccn3c2-c2ccc(F)c(F)c2)c1,-,-,-,-,-,.,.,.,.
CC(=O)Nc1cccc(-c2ccnc3c2CC(C)(C(=O)Nc2cccc(C(F)(F)F)c2)O3)c1 (stereo not given),-,-,-,21,8.7,-,-,-,10
O=C(NCc1cccc(Cl)c1)c1ccc(S(=O)(=O)Nc2cccc(C(F)(F)F)c2)cc1,-,-,-,39,15,-,-,34,18
